According to PubChem BioAssay:
For part of these data: Measured potencies and affinities stand elsewhere. Activity calls are given as the source filed them.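 How the source made its calls, unless noted: active means fitted half-maximal concentration within 10 nM to 100 µM, steepness 0.5 to 2, significant signal drop, low assay interference; inactive means the rest.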

How the values were obtained:
[1] = target: Cell division control protein 42 homolog (Homo sapiens) (UniProt P60953); assay: activated mutant Cdc42 GTP-binding inhibitors, dose response, biochemical, multiplex bead flow cytometry, Bodipy-FL-GTP (AID 1333;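 active means fitted half-maximal concentration within the tested dose range, moderate curve steepness, a statistically real signal drop, and little compound fluorescence or tag-binding interference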)
[2] = target: Cell division control protein 42 homolog (Homo sapiens) (UniProt P60953); assay: wildtype Cdc42 GTP-binding inhibitors, dose response, biochemical, multiplex bead flow cytometry, Bodipy-FL-GTP (AID 1334;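 active means fitted half-maximal concentration within the tested range, moderate curve steepness, significant signal drop, and little compound fluorescence or bead-linkage interference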); details: bead-based flow cytometry, Bodipy-FL-GTP binding to GST-Cdc42; at 100 µM (top of the series) unless noted
[3] = target: GTPase HRas (Homo sapiens) (UniProt P01112); assay: inhibitors of GTP binding to wildtype Ras, dose response, biochemical, multiplex bead flow cytometry (AID 1335); details: bead-based flow cytometry, Bodipy-GTP binding to GST-Ras; at 100 µM (top of the series) unless noted
[4] = test system: Ras-related protein Rab-7a (dog), GTP binding; assay: Rab7 GTP binding inhibitors, potency, dose response, biochemical, wildtype, multiplex bead flow cytometry (AID 1336; call rule not given here)
[5] = target: Ras-related C3 botulinum toxin substrate 1 (Homo sapiens) (UniProt P63000); assay: wildtype Rac1 GTP binding inhibitors, dose response, biochemical, multiplex bead flow cytometry (AID 1340;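 active means dose curve with midpoint inside tested range, moderate steepness, plateau gap beyond fit error, low compound glow and bead-link interference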); details: GST-Rac1 beads, Bodipy-FL-GTP binding; at 100 µM (top of the series) unless noted
[6] = target: GTPase HRas (Homo sapiens) (UniProt P01112); assay: activated Ras mutant GTP binding inhibitors, dose response, biochemical, multiplex bead flow cytometry (AID 1341;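 active means dose-response curve with midpoint inside the tested range, moderate steepness, significant amplitude and little compound fluorescence or bead-attachment interference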;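 further: GST-tagged constitutively activated Ras mutant immobilized on beads and multiplexed with other GTPases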)

GTPase HRas (Homo sapiens), sequence (P01112 whole entry, looked up): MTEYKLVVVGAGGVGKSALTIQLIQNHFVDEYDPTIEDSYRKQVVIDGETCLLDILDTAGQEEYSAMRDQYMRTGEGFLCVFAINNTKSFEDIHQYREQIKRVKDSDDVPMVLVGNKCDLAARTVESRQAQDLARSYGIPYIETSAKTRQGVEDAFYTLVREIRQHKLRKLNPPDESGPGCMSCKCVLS
Cell division control protein 42 homolog (Homo sapiens), sequence (P60953 whole entry, looked up): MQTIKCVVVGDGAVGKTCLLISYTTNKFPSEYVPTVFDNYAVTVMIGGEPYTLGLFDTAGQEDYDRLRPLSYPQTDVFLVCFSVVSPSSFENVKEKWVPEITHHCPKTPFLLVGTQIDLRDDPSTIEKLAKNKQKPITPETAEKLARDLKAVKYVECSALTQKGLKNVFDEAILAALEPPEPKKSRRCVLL

Compound | outcome [1] | fluorescence, percent of control (lower = inhibition) [2] | GTP binding, percent of control [3] | outcome [4] | GTP binding signal, raw median fluorescence (lower = inhibition) (MCF (arbitrary fluorescence units)) [5] | outcome [6]
Cc1cccc(OCC(=O)N/N=C/c2ccc3c(c2)OCO3)c1 | inactive | 34.8% | 89.5% | inactive | 256 | inactive
COc1ccc2o/c(=N/NC(=O)c3cccs3)c(C(N)=O)cc2c1 | inactive | 28.1% | 64.4% | inactive | 160 | inactive
Cc1cc(NS(=O)(=O)c2ccc(NC(=O)c3cc4c(=O)n5ccccc5nc4s3)cc2)nc(C)n1 | inactive | 31.9% | 77.5% | inactive | 166 | inactive
O=C(CCc1nnc(-c2ccc3c(c2)OCO3)o1)N1CCC(c2ccc(F)cc2)C1 (stereo not given) | inactive | 36.1% | 88.1% | inactive | 303 | inactive
COc1cc(NC(=O)c2cccs2)c(OC)cc1NC(=O)CCC(=O)Nc1ccc2ncccc2c1 | inactive | 30.9% | 69.1% | inactive | 196 | inactive
CC(C)(C)NC(=O)c1ccc2nsnc2c1 | inactive | 52.7% | 66.2% | inactive | 213 | inactive
CCN(CC)c1ccc2c(c1)oc(=O)c1c(Cl)cc(=O)oc12 | inactive | 29% | 72.6% | inactive | 226 | inactive
Cc1ccc(OCCn2cnc3cc([N+](=O)[O-])ccc3c2=O)cc1 | inactive | 38.1% | 85.1% | inactive | 190 | inactive
O=C(OCCN1CCCCC1)c1cc2ccccc2o1 | inactive | 34.8% | 79.9% | inactive | 271 | inactive
CCn1c(SCC(=O)O)nnc1-c1cc2c(C)nn(-c3ccccc3)c2s1 | inactive | 25.1% | 64.4% | inactive | 128 | inactive
Cc1ccc(C2=NN(CCC(=O)NCc3ccc4c(c3)OCO4)C(=O)CC2)cc1 | inactive | 51.3% | 60.2% | inactive | 207 | inactive
Cc1cccc(C)c1CCOc1ncccc1C(=O)O | inactive | 80.3% | 251% | inactive | 70.2 | inactive
COc1cc(/C=C(/C#N)c2nc3ccccc3[nH]2)ccc1OCc1ccc(C(=O)O)o1 | inactive | 21.9% | 59.6% | inactive | 116 | inactive
N#C/C(=C\c1cccnc1)c1nc2ccccc2[nH]1 | inactive | 32.6% | 82.7% | inactive | 251 | inactive
O=C(O)c1ccc2c3c(cccc13)C(=O)N(OS(=O)(=O)c1ccccc1)C2=O | inactive | 33.5% | 78.2% | inactive | 191 | inactive
O=C(Nc1cnn(C23CC4CC(CC(C4)C2)C3)c1)c1cnn2cccnc12 | inactive | 41.2% | 94.2% | inactive | 324 | inactive
O=C(CCNS(=O)(=O)c1cccc2nsnc12)N1CCN(c2ccccn2)CC1 | inactive | 52.4% | 64.7% | inactive | 203 | inactive
O=C(O)c1cc(Sc2ccccc2)nc2ccccc12 | inactive | 56.6% | 81.9% | inactive | 30.1 | inactive
Cc1nnc(-n2ncc(C#N)c2N)c2nn(-c3cccc(Cl)c3)c(C)c12 | inactive | 62.8% | 76.8% | inactive | 198 | inactive
COc1ccc(C)cc1NC(=O)COC(C)=O | inactive | 94.8% | 180% | inactive | 179 | inactive

Compound | outcome [1] | fluorescence, percent of control (lower = inhibition) [2] | GTP binding, percent of control [3] | outcome [4] | GTP binding signal, raw median fluorescence (lower = inhibition) (MCF (arbitrary fluorescence units)) [5] | outcome [6]
Cc1cc(C)n(Cc2n[nH]c(=S)n2Cc2ccccc2)n1 | inactive | 106% | 189% | inactive | 198 | inactive
COC(=O)C1=C(C)NC(=O)/C1=C\c1cc(C)n(-c2c(C)cccc2C)c1C | inactive | 37% | 84.9% | inactive | 308 | inactive
Cc1ccc(Nc2nc(-c3c(C)nc4ncccn34)cs2)cc1 | inactive | 29.8% | 43.7% | inactive | 103 | inactive
O=C(O)c1ccc(COc2cccc(Cl)c2)o1 | inactive | 60.1% | 87% | inactive | 32.8 | inactive
O=[N+]([O-])c1cccc(S(=O)(=O)N2CCCC2)c1 | inactive | 52.4% | 63.8% | inactive | 205 | inactive
Oc1ccc(C2=Nn3c(nnc3-c3ccco3)SC2)cc1O | inactive | 25.1% | 35.2% | inactive | 0 | inactive
COc1cccc(-n2nc3c(=S)[nH]nc(C)c3c2C)c1 | inactive | 50.1% | 63.5% | inactive | 199 | inactive
Cc1ccc(C)c(OCc2ccc(C(=O)O)o2)c1 | inactive | 63.2% | 87.7% | inactive | 39.9 | inactive
COc1cc(N2CCCC2)c(OC)cc1/C=C(/C#N)c1cccc(Br)c1 | inactive | 103% | 110% | inactive | 228 | inactive
CCOc1nnc(C)c2c(C)n(-c3ccc(Cl)cc3)nc12 | inactive | 52.2% | 66.3% | inactive | 197 | inactive
O=C(O)c1ccc(N2C(=O)/C(=C/c3ccc(-c4ccc([N+](=O)[O-])cc4)o3)C=C2c2ccccc2)cc1 | inactive | 33.9% | 77.4% | inactive | 179 | inactive
O=C(O)C1(NCc2ccc(F)cc2)CCCCC1 | inactive | 62.4% | 89.4% | inactive | 33.6 | inactive
COc1ccc(S(=O)(=O)N2CCCCC2)cc1NC(=O)c1ccc([N+](=O)[O-])o1 | inactive | 32.3% | 73.3% | inactive | 172 | inactive
COc1ccccc1OCCn1cc(C(=O)O)c2ccc(Cl)cc21 | inactive | 57% | 201% | inactive | 61.4 | inactive
Cn1nc([N+](=O)[O-])c(C(C#N)c2ccccn2)c(Cl)c1=O (stereo not given) | inactive | 24% | 74.7% | inactive | 201 | inactive
C=CC#CC[N+]1(CC#Cc2ccccc2)CCOCC1 | inactive | 97.9% | 95.4% | inactive | 537 | inactive
O=C(NC1CCCCC1)C(c1ccco1)N(Cc1ccco1)C(=O)c1ccco1 (stereo not given) | inactive | 90.7% | 174% | inactive | 176 | inactive
Cc1nnc2ccc(-c3ccc(NC(=O)c4ccco4)cc3)nn12 | inactive | 69.8% | 109% | inactive | 215 | inactive
CCOC(=O)Cn1nnnc1CN(Cc1cccs1)Cc1cc2cc(C)ccc2[nH]c1=O | inactive | 98.4% | 178% | inactive | 187 | inactive
NS(=O)(=O)c1cccnc1Nc1c(Cl)cccc1Cl | inactive | 90.6% | 152% | inactive | 187 | inactive

Compound | outcome [1] | fluorescence, percent of control (lower = inhibition) [2] | GTP binding, percent of control [3] | outcome [4] | GTP binding signal, raw median fluorescence (lower = inhibition) (MCF (arbitrary fluorescence units)) [5] | outcome [6]
COc1cc(N=c2oc3c(C)ncc(CO)c3cc2C(N)=O)cc(OC)c1OC | inactive | 26.9% | 58.2% | inactive | 139 | inactive
COc1cc2[nH]c(=S)nc(NCCc3ccc(S(N)(=O)=O)cc3)c2cc1OC | inactive | 36.7% | 81.9% | inactive | 268 | inactive
Cc1ccc(-n2c(SCc3cc(=O)n4ccsc4n3)nnc2-c2cccnc2)c(C)c1 | inactive | 79.6% | 157% | inactive | 178 | inactive
COc1ccc(CC(=O)Nc2ccc(C(=O)Nc3nccs3)cc2)cc1OC | inactive | 36.7% | 75.2% | inactive | 163 | inactive
CC(C)c1nc2oc3c(=O)[nH]cnc3c2c2c1CCC2 | inactive | 80% | 108% | inactive | 138 | inactive
COC(=O)c1cccnc1SCc1ccccc1 | inactive | 46% | 61.1% | inactive | 184 | inactive
CCCn1cc(CN2CCCC(CNC(=O)c3ccc(F)cc3)C2)c(C)n1 (stereo not given) | inactive | 37.6% | 85.7% | inactive | 247 | inactive
CCN(CC)c1ccc(/C=c2\sc3nnc(-c4ccccc4Cl)n3c2=O)cc1 | inactive | 117% | 128% | inactive | 225 | inactive
CCN=C1S/C(=C\c2ccc(OC)c(OCC)c2)C(=O)N1CC | inactive | 50.8% | 60.4% | inactive | 213 | inactive
CCOc1c2ccc(C(=O)N[C@H](C)C3CCCCC3)cc2nn1CCOC | inactive | 94.9% | 152% | inactive | 197 | inactive
COc1ccc(OCc2ccccc2Br)c(C(=O)O)c1 | inactive | 53% | 217% | inactive | 49.3 | inactive
CCCCCCCCCCCCCCCC(=O)Nc1cccc(C#CC(=O)c2ccc([N+](=O)[O-])cc2)c1 | inactive | 66% | 186% | inactive | 134 | inactive
O=C(CSc1ccc2nnc(-c3ccccn3)n2n1)Nc1ccc2c(c1)OCO2 | inactive | 39.5% | 53.4% | inactive | 120 | inactive
N#CC(c1ccc(Cl)nn1)c1ccc(Cl)cc1Cl (stereo not given) | inactive | 34.5% | 77.7% | inactive | 263 | inactive
Cc1cc(C)n2nc(SCCOc3ccccc3)nc2n1 | inactive | 31.1% | 71.1% | inactive | 183 | inactive
Nc1c(S(=O)(=O)c2cccs2)c2nc3ccccc3nc2n1/N=C/c1cccc(O)c1 | inactive | 30.6% | 77.3% | inactive | 101 | inactive
COc1cccc(C2CC(c3ccccc3)Nc3ncnn32)c1 (stereo not given) | inactive | 38.6% | 80.1% | inactive | 242 | inactive
COc1ccc(C(=O)O)c(OCc2c(C)cccc2C)c1 | inactive | 59% | 208% | inactive | 55.5 | inactive
Cc1cc(NC(=O)/C(C#N)=C/c2ccc(-c3ccc(SC(F)F)cc3)o2)n(-c2ccccc2)n1 | inactive | 75.1% | 96.7% | inactive | 211 | inactive
COc1cccc(OCc2ccccc2Br)c1C(=O)O | inactive | 51.9% | 206% | inactive | 46.4 | inactive
